The nature of assay [1]: MultiTox-Fluor Cytotoxicity Assay - LYMP1-001 - Live Cells (AID 947).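 Also: 0% = DMSO only and full inhibition = tetraoctylammonium bromide control.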
Assay [2] is described as follows: Cell Viability - LYMP2-004 (AID 966).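 Also: plate controls were DMSO only for no effect and tetraoctylammonium bromide control for full effect; nearly all actives have a fitted effect of over 65% in size.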 Summed up:
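Acute toxicity is scored as a concentration-dependent drop in intracellular ATP, quantified by luciferase luminescence, in human lymphoblastoid cells exposed to compound for 24 hr. AC50 derives from Hill-equation modelling.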

Assay [3] in a line: Cell Viability - LYMP2-009 (AID 968).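 Also: series mostly up to about 92 µM; cells exposed to compound for 24 h at 37 °C; 0% = DMSO alone and the full-kill end = tetraoctylammonium bromide at 92 µM; nearly all actives have a fitted effect of over 55% in size.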
The nature of assay [4]: Cell Viability - LYMP2-010 (AID 981).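 Also: cells exposed to compound for 24 hours at 37 °C; % is scaled to controls: 0 for no effect and ±100 for the full control effect; nearly all actives have a fitted effect of over 55% in size.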 A digest of the protocol:
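Acute toxicity is scored as a concentration-dependent loss of cellular ATP in human lymphoblastoid cells after 24 hr compound exposure in complete medium. Tetraoctylammonium bromide is the positive control.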

A short description of assay [5]: Cell Viability - LYMP2-012 (AID 982).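 Also: cellular ATP by luciferase luminescence where a drop means cytotoxicity; cells exposed to compound for one day before reading; 0% = DMSO only and full loss = 92 µM tetraoctylammonium bromide; nearly all actives have a fitted effect of over 55% in size.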
Assay [6] has as its target Estrogen receptor (Homo sapiens) (UniProt P03372). The experiment in a line: qHTS assay for small molecule antagonists of estrogen receptor alpha signaling (AID 588513; active = well fitted curve in the direction sought with a large enough effect in the signal ratio, with a control signal flat, not every such curve was filed as active; the % refers to the signal ratio; also: % is scaled to controls: 0 for no effect and ±100 for the full control effect). Summed up:
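Fluorescence from CCF4 substrate after 2 h at room temperature gave reporter activity; cells had been exposed to compound and 0.5nM 17-beta-estradiol for 18 h at 37 C. Hill-equation fitting yielded IC50 and maximal response.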
On the technique in general: Quantitative high-throughput screening tests each substance at several concentrations.

Assay [7] shares this target. The experiment in a line: qHTS assay for small molecule agonists of estrogen receptor alpha signaling (AID 588514; calls by dose curve; also: nearly all actives have a fitted effect of over 70% in size; also: potency is read from the fitted curve at half-maximal effect;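 as to activation: 0% = vehicle only and 100% = reference agonist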). Summed up: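 Reporter-gene assay. […] controls beta-lactamase in HEK 293 GripTite cells; after 18 hrs with compound, CCF4 substrate is added for 2 hrs and fluorescence is read.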
The target in assay [8] is Glucocorticoid receptor (Homo sapiens) (UniProt P04150). The experiment in a line: qHTS assay for small molecule agonists of glucocorticoid receptor signaling (AID 588532; active = well fitted curve in the direction sought with a large enough effect in the signal ratio, with a control signal flat; the % refers to the signal ratio;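 also: 100% = dexamethasone at 0.1 µM and 0% = DMSO only wells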). The settings on record: HeLa MMTV-bla, beta-lactamase ratio, agonist, 18 h; hits give high values; percent of dexamethasone control, DMSO zero. A digest of the protocol:
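MMTV-bla HeLa beta-lactamase reporter cells in 1% charcoal/dextran FBS medium, compounds up to 92 uM for 18 h at 37 C, CCF4 readout; normalized to 0.1 uM dexamethasone (100%), EC50 and efficacy from Hill fits.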

The target is the same in assay [9]. Nature of the assay: qHTS assay for small molecule antagonists of glucocorticoid receptor signaling (AID 588533; active = well fitted inhibition curve with a large enough effect in the signal ratio, with a control signal flat, not every such curve was filed as active; the % refers to the signal ratio;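 also: cells stimulated with 2 nM dexamethasone as agonist; % is scaled to controls: 0 for no effect and ±100 for the full control effect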). Summed up: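 Antagonist-mode qHTS: compound titrations added to GRE-bla HeLa cells, then dexamethasone 2 nM final; 18 h, 37 C. CCF4 FRET fluorescence normalized to dexamethasone and DMSO; IC50 from Hill fit.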
Assay [10] deals with Peroxisome proliferator-activated receptor delta (Homo sapiens) (UniProt Q03181). The experiment in a line: qHTS assay for small molecule agonists of peroxisome proliferator-activated receptor delta signaling (AID 588534; calls by dose curve;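 also: 0% = DMSO basal wells and 100% = positive control agonist at 10 µM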). A digest of the protocol:
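Reporter cells were plated and held 5 hrs at 37 C before compounds were added. After 18 hrs at 37 C, CCF4 dye was loaded for 2 hrs at RT and fluorescence measured.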

Assay [11] has as its target Peroxisome proliferator-activated receptor gamma (Homo sapiens) (UniProt P37231). The experiment in a line: qHTS assay for small molecule agonists of peroxisome proliferator-activated receptor gamma signaling (AID 588536; active = well fitted curve in the direction sought with a large enough effect in the signal ratio, with a control signal flat, not every such curve was filed as active; the % refers to the signal ratio;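 also: 0% = DMSO basal wells and 100% = rosiglitazone at 2 µM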). A digest of the protocol:
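HEK293 UAS-bla reporter line, 1% charcoal/dextran FBS; titration, 16 h, 37 C; CCF4 loading 2 h RT; fluorescence 460/530 nm. Normalized to rosiglitazone 2 uM = 100%, DMSO = 0%.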

Assay [12] deals with Thyroid hormone receptor beta (Homo sapiens) (UniProt P10828). Nature of the assay: qHTS assay for small molecule agonists of thyroid hormone receptor beta signaling (AID 588545; calls by dose curve). A digest of the protocol: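 Agonist-mode beta-lactamase reporter assay, HEK 293 cells, 2% charcoal/dextran FBS; cells plated 4 hrs, compound 18 hrs at 37 C, CCF4 2 hrs RT. Normalized to 10 nM T3 (100%) and DMSO (0%); Hill fit gives EC50, efficacy.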
Thyroid hormone receptor beta (Homo sapiens), sequence (P10828 whole entry, looked up): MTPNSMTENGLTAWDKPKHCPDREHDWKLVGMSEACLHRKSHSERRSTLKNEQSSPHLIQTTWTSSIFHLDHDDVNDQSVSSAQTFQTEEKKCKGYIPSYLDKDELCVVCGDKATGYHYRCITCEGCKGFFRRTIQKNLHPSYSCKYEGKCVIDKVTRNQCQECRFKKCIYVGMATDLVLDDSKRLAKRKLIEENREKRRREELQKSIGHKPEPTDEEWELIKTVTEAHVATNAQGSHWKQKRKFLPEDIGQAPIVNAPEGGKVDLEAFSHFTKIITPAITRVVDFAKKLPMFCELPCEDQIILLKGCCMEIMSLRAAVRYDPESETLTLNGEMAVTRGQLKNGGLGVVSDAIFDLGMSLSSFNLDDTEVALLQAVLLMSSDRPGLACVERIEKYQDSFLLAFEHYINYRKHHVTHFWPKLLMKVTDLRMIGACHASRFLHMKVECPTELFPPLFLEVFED

Assay [13] shares this target. Nature of the assay: qHTS assay for small molecule antagonists of thyroid hormone receptor beta signaling (AID 588547; active = well fitted inhibition curve with a large enough effect in the signal ratio, with a control signal flat, not every such curve was filed as active; the % refers to the signal ratio;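 also: cells stimulated with 0.4 nM T3 agonist during compound exposure; series mostly up to about 77 µM; % is scaled to controls: 0 for no effect and ±100 for the full control effect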). Particulars: TR-UAS-bla HEK293, beta-lactamase ratio, antagonist mode, 18 h. A digest of the protocol: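 TR-UAS-bla GripTite HEK293 cells in 2% charcoal/dextran FBS medium; compounds 0.59 nM to 92 uM with T3 at 0.4nM final, 18 h at 37 C. Beta-lactamase read by CCF4 fluorescence (460/530 nm); Hill fits gave IC50 and efficacy.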

The nature of assay [14]: qHTS assay for small molecule activators of the p53 signaling pathway (AID 651743; active = well fitted activation curve with a large enough effect in the signal ratio, not every such curve was filed as active; the % refers to the signal ratio; also: series mostly up to about 92 µM; % of control where 0% means no effect). The settings on record: HCT-116 p53RE-bla, beta-lactamase FRET ratio, 16 h; activation: hits give high values. Summed up: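 HCT-116 p53RE-bla, 4,000 cells/well; 5 h settle; cpd/DMSO 16 h, 37 C; LiveBLAzer B/G 2 h RT; fluorescence intensity.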
Assay [15] deals with Nuclear receptor ROR-gamma (Homo sapiens) (UniProt P51449). The experiment in a line: qHTS assay for small molecule antagonists of the retinoid-related orphan receptor gamma (ROR-gamma) signaling pathway (AID 651802). Also: series mostly up to about 92 µM; % is scaled to controls: 0 for no effect and ±100 for the full control effect; nearly all actives have a fitted effect of over 60% in size. A digest of the protocol:
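Antagonism is scored as a fall in luminescence from a RORE-luciferase reporter in CHO cells expressing ROR under a TET-inducible promoter, measured 16hr after doxycycline induction in the presence of compound.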

A short description of assay [16]: qHTS assay for small molecule antagonists of the retinoid-related orphan receptor gamma (ROR-gamma) signaling pathway - cell viability counter screen (AID 720652; active = well fitted curve in the direction sought with a large enough effect in the repeat runs; an effect the other way counts as inactive or inconclusive;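 also: series mostly up to about 92 µM; compound exposure lasted 16 hr before ATP read; % is scaled to controls: 0 for no effect and ±100 for the full control effect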). Summed up: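 Cytotoxicity is quantified via intracellular ATP (CellTiter-Glo luminescence) in doxycycline-induced CHO ROR response element-luciferase reporter cells treated with compound for 16 hr at 37 C, 5% CO2.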

The target in assay [17] is Nuclear receptor subfamily 1 group I member 2 (Rattus norvegicus) (UniProt Q9R1A7). The experiment in a line: qHTS assay for small molecule activators of the rat pregnane X receptor (rPXR) signaling pathway (AID 651751; call rule not given here; also: 0% is about no effect). Particulars: rPXR reporter cells, luciferase (One-Glo), 24 h.
Nuclear receptor subfamily 1 group I member 2 (Rattus norvegicus), sequence (Q9R1A7 whole entry, looked up): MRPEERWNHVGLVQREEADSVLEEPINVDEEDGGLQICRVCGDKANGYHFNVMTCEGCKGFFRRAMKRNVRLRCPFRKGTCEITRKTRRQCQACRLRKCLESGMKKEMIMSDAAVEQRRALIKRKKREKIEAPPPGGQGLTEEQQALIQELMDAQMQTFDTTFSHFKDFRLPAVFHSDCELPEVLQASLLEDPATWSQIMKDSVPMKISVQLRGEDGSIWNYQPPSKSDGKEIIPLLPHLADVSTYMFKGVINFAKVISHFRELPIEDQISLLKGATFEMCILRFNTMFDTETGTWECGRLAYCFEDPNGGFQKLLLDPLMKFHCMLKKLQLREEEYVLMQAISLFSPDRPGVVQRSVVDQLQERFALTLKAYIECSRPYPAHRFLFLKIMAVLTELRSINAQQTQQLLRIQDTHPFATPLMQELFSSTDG
The target in assay [18] is Cytochrome P450 3A4 (Homo sapiens) (UniProt P08684). Nature of the assay: qHTS Assay for Inhibitors and Substrates of Cytochrome P450 3A4 (AID 884). Also: series mostly up to about 57 µM; % is scaled to controls: 0 for no effect and ±100 for the full control effect; nearly all actives have a fitted effect of over 50% in size. A digest of the protocol: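 20 nM human CYP3A4 with 25 uM Luciferin-PPXE (at KM) in 200 mM KPO4, preincubated 10 min with compound; NADPH regeneration started a 60 min RT reaction. Luciferin detected by luminescence, normalized to 57 uM ketoconazole as full inhibition.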
Cytochrome P450 3A4 (Homo sapiens), sequence (P08684 whole entry, looked up): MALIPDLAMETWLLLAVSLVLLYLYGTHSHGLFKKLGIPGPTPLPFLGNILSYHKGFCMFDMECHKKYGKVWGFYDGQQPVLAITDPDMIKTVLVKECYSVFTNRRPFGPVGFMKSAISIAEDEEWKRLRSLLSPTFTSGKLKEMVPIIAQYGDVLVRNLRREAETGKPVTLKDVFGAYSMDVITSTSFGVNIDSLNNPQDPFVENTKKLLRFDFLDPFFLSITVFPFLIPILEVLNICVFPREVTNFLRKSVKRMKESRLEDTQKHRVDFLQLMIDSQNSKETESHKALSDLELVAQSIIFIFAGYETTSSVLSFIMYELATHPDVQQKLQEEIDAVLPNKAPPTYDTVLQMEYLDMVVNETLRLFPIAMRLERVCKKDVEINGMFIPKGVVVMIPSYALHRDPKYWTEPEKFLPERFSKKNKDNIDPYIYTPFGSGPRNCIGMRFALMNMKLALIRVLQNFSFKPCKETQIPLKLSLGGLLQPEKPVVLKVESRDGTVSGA

Assay [19] deals with Voltage-gated inwardly rectifying potassium channel KCNH2 (Homo sapiens) (UniProt Q12809). Nature of the assay: qHTS Assay for Small Molecule Inhibitors of the Human hERG Channel Activity (AID 588834).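 Also: lower thallium flux fluorescence means stronger hERG block; nearly all actives have a fitted effect of over 50% in size.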 Also: potency is read from the fitted curve at half-maximal effect. Summed up:
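hERG-BacMam U2OS, 2000 cells/well; 0.7X FluxOR loading 1 hr RT dark; cpd ~10 min 37 °C; stim buffer; FDSS fluorescence 2 min @ 1 s; AC50 Hill fit.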

Assay [20] is described as follows: qHTS assay for small molecule activators of the human pregnane X receptor (PXR) signaling pathway (AID 720659; call rule not given here; also: 0% is about no effect).

The values below come from PubChem BioAssay (NCATS).

Values joined by “and” are separate entries in the source; they are usually repeats but may differ in a detail not shown here. Equal entries are not always repeated. Values without a mark were called inactive. Inconclusive results are not listed. Active and inactive are the calls of the source. Unless noted, calls follow the shape of the dose curve; as a rule, active = well fitted curve in the direction sought with a large enough effect; inconclusive = small, poorly fitted or top-dose-only effect, or another doubt; inactive = no such curve, though single readings can be large; an effect the other way counts as inactive or inconclusive.

Peroxisome proliferator-activated receptor delta (Homo sapiens), sequence (Q03181 whole entry, looked up): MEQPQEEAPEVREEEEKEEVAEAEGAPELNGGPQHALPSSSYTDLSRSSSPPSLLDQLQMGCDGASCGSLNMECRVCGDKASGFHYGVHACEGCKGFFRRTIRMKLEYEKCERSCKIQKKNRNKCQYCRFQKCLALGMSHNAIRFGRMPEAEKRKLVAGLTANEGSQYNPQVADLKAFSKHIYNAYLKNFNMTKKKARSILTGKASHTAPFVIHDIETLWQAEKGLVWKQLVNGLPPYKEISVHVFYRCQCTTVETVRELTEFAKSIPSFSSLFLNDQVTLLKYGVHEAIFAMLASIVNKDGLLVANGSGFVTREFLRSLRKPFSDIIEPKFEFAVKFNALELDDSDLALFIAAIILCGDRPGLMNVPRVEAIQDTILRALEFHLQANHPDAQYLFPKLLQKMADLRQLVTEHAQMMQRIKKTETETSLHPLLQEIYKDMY
Peroxisome proliferator-activated receptor gamma (Homo sapiens), sequence (P37231 whole entry, looked up): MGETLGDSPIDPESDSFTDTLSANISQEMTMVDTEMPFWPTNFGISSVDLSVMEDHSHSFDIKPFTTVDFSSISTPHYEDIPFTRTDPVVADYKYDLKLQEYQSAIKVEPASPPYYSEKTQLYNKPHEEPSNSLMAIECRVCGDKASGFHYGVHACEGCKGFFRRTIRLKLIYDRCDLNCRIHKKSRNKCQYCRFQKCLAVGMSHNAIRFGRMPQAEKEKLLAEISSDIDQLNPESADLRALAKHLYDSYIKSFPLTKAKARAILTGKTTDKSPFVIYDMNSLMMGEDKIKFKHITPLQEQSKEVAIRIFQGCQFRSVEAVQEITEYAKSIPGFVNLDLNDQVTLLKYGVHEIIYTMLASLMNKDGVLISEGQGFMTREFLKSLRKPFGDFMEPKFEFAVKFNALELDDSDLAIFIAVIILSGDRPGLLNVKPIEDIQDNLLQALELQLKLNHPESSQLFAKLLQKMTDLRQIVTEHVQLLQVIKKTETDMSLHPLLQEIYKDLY
Estrogen receptor (Homo sapiens), sequence (P03372 whole entry, looked up): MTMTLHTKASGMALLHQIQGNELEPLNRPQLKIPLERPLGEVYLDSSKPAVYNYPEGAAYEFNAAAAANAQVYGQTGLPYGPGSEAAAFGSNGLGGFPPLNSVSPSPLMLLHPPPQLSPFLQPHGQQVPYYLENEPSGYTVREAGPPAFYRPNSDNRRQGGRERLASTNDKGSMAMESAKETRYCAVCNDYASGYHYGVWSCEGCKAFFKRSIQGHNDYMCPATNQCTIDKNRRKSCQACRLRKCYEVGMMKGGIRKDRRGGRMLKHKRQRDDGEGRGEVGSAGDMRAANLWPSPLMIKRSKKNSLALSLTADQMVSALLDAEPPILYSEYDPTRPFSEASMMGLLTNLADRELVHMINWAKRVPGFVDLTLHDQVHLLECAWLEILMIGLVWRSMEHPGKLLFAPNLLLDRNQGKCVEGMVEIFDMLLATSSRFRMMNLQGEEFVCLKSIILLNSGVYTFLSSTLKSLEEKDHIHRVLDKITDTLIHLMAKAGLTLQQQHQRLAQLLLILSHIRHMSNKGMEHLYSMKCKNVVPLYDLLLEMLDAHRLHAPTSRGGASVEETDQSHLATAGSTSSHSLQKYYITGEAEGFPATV
Voltage-gated inwardly rectifying potassium channel KCNH2 (Homo sapiens), sequence (Q12809 whole entry, looked up): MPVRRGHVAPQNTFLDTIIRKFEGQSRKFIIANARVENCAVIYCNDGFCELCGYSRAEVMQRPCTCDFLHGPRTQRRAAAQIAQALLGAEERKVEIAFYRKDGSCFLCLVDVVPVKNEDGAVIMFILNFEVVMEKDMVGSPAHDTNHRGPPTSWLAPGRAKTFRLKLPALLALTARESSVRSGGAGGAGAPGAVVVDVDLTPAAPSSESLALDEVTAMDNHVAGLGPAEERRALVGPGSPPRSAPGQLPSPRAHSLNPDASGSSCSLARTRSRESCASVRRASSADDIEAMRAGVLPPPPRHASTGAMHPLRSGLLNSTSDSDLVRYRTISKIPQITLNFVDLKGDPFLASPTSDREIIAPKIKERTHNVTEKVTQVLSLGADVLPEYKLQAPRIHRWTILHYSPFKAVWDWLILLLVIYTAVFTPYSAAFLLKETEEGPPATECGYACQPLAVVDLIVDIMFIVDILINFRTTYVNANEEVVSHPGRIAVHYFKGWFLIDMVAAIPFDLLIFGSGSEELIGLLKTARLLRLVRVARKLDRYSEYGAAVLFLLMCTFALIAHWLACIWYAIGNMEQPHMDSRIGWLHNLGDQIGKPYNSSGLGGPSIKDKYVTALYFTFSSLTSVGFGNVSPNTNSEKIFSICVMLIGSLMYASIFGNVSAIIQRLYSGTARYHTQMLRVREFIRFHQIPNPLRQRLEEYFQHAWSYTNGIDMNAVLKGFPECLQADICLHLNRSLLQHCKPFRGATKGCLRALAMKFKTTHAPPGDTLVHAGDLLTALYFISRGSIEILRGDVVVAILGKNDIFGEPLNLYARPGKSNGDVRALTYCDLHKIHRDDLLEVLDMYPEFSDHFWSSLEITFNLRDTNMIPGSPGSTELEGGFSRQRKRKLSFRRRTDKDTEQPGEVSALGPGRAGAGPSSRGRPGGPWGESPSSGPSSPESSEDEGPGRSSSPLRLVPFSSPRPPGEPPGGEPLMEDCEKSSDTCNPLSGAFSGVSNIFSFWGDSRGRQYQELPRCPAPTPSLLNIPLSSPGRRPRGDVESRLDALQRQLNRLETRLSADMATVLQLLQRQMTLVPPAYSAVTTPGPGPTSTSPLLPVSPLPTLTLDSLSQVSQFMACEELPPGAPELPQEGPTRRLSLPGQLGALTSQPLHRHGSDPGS
Glucocorticoid receptor (Homo sapiens), sequence (P04150 whole entry, looked up): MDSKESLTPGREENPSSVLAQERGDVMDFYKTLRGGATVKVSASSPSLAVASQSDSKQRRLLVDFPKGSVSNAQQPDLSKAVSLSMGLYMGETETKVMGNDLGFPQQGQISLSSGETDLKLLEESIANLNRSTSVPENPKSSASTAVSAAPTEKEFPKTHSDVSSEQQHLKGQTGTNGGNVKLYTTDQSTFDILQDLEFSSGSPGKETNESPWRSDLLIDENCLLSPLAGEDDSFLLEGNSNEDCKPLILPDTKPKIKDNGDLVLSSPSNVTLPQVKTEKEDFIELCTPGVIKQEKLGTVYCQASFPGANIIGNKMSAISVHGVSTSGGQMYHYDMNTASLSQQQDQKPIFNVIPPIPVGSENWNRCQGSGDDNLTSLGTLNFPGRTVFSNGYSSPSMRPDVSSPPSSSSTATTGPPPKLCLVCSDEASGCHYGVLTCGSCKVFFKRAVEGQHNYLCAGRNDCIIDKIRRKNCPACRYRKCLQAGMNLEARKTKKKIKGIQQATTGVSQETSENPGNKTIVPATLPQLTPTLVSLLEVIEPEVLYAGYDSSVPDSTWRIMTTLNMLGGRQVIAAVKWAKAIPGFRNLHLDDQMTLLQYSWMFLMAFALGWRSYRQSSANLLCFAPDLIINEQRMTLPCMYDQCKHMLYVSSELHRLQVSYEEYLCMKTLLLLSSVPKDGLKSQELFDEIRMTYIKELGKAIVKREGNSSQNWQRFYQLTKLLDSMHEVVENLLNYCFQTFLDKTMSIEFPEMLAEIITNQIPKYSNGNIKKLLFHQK

As to `CC(C)(c1ccccc1)c1ccc(O)cc1`, the Potency entry in assay [1], in [2], in assay [3], in assay [4], in assay [5] and in assay [6] was “inactive” each time. For the same molecule, the Potency entry in assay [9], in assay [15] and in assay [16] was “inactive” in each case. Besides, the Potency in assay [7] was 1.78 µM (active) and 3.16 µM (active). The activation was 2.95% and 9.77% in [8]; -4.52% and -0.799% in [14]. Besides, the molecule was classed as inactive in assay [10], in [11] and in assay [12]. Besides, the activity change % (negative = inhibition) in assay [13] was -5.71% and 17.9%. For the same molecule, the max response in assay [17] is 0.482% and 0.567%.
Turning to `Cc1ccc2ccccc2c1`, the Potency entry in assay [18], in assay [1], in assay [2], in [3], in [4] and in [5] was “inactive” throughout. Besides, the Potency entry in [6], in [7], in assay [19], in assay [15] and in [16] was “inactive” in each case. Also, the molecule was called inactive in [10], in [11], in [12] and in [20]. In assay [13], the activity change % (negative = inhibition) was 0.181%. Also, in assay [14], the activation is -0.481%. Also, in assay [17], the max response is 6.07%.
Turning to `c1ccc(-c2ccccc2)cc1`, the Potency entry in assay [18], in [2], in assay [3], in assay [4], in assay [5] and in [6] was “inactive” each time. Further, the Potency result in assay [7], in assay [9], in assay [15] and in assay [16] was “inactive” each time. The activation was -0.478% and -3.49% in assay [8]; 2.71% and -2.97% in [14]. Further, the result in [10], in assay [11] and in [12] was inactive. Further, the activity change % (negative = inhibition) in assay [13] was -3.07% and -0.354%. Moreover, the Potency in [19] was 44.7 µM (active).
`Clc1nc(Cl)nc(Nc2ccccc2Cl)n1`: the Potency result in assay [18], in assay [1], in assay [2], in assay [3], in assay [4] and in [5] was “inactive” each time. The Potency result in [6], in [7], in [9], in assay [19], in [15] and in [16] was “inactive” each time. In addition, the activation was 0.42% and 30.1% in assay [8]; -1.67% and -3.76% in assay [14]. Moreover, the outcome in [10], in assay [11] and in assay [12] was inactive. In addition, the activity change % (negative = inhibition) in [13] was 11.4%.
For `O=C(CC[N+](=O)[O-])OCC1OC(O)C(OC(=O)CC[N+](=O)[O-])[C@@H](OC(=O)CC[N+](=O)[O-])C1OC(=O)CC[N+](=O)[O-]` (stereo not given in full), the Potency result in [18] was “inactive”.
In the case of `CCOP(=S)(OCC)SCSC(C)(C)C`, the Potency result in assay [18], in [1], in assay [2], in assay [3], in assay [4] and in [5] was “inactive” in each case. For the same molecule, the Potency result in assay [6], in assay [7] and in assay [16] was “inactive” each time. Besides, the molecule was classed as inactive in assay [10], in assay [11] and in assay [12]. For the same molecule, the activity change % (negative = inhibition) in assay [13] was -5% and -15.6%. In addition, the activation in [14] was 3.78% and -1.22%. Moreover, the max response in [17] was 3.05% and 5.9%.
With `Brc1ccc(Oc2cc(Br)c(Br)cc2Br)c(Br)c1`, the Potency entry in assay [18], in [1], in [2], in [3], in assay [4] and in [5] was “inactive” throughout. In addition, the Potency entry in assay [6], in [7], in assay [19] and in assay [16] was “inactive” throughout. Besides, the molecule was called inactive in assay [10] and in assay [12]. Moreover, the activity change % (negative = inhibition) in assay [13] was 8.45% and -8.42%. Besides, the activation in [14] was -4.19%.
